PubChem BioAssay (Tox21)
Records with an inconclusive call do not appear. The source made the active and inactive calls. Unless noted, calls come from the whole dose curve; as a rule, active = well fitted curve in the direction sought with a large enough effect in the repeat runs; inconclusive = weak or mixed curves; inactive = no such curve, though single readings can be large; an effect the other way counts as inactive or inconclusive.

How the values were obtained:
[1] = A CellTox Green Cytotoxicity Assay to monitor cytotoxicity in HEK293 cells - 8 hour (AID 1224884); note: nearly all actives have a fitted effect of over 35% in size; note: potency is the fitted concentration of half-maximal effect
How it was run: (§1)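 HEK293 cells, 600/well, were preincubated 5 hours and then exposed to compounds at 37 C for up to 40 hours. A cell-impermeant cyanine dye staining dead-cell DNA was read by fluorescence at 0, 8, 16, 24, 32 and 40 h time points.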

[2] = qHTS RealTime-Glo MT Cell Viability Assay in HepG2 cells - 16 hour (AID 1224885); note: nearly all actives have a fitted effect of over 50% in size; note: potency is the fitted concentration of half-maximal effect
How it was run: (§2)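 HepG2 cells were seeded at 600 cells/well together with NanoLuc luciferase and a cell-permeant prosubstrate, preincubated 5 h at 37 C/5% CO2, then pin-dosed with compounds in DMSO. Nonlytic luminescence from viable cells was read at each time point.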

[3] = qHTS RealTime-Glo MT Cell Viability Assay in HEK293 cells - 24 hour (AID 1224886); note: nearly all actives have a fitted effect of over 50% in size; note: potency is the fitted concentration of half-maximal effect; for activity change, negative = cytotoxicity: top concentration of the series differs between compounds
How it was run: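 HEK293 cells were seeded at 600 cells/well together with NanoLuc luciferase and cell-permeant prosubstrate, preincubated 5 h at 37 C/5% CO2, then given compound in DMSO by pintool. Luminescence from viable-cell prosubstrate reduction was read repeatedly over 40 h.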

[4] = qHTS RealTime-Glo MT Cell Viability Assay in HEK293 cells - 8 hour (AID 1224887); note: nearly all actives have a fitted effect of over 50% in size; note: potency is the fitted concentration of half-maximal effect; for activity change, negative = cytotoxicity: top concentration of the series differs between compounds
How it was run: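 600 cells/well were plated with the nonlytic NanoLuc/prosubstrate reagent, pre-incubated 5 h, then given 23 nL of compound in DMSO. Incubation at 37 C for 40 h, with luminescence from viable-cell-reduced substrate read repeatedly from 0 h.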

[5] = A CellTox Green Cytotoxicity Assay to monitor cytotoxicity in HEK293 cells - 16 hour (AID 1224888); note: nearly all actives have a fitted effect of over 35% in size; note: potency is the fitted concentration of half-maximal effect
How it was run: as §1

[6] = qHTS RealTime-Glo MT Cell Viability Assay in HepG2 cells - 0 hour (AID 1224889); note: nearly all actives have a fitted effect of over 50% in size
How it was run: as §2

[7] = A CellTox Green Cytotoxicity Assay to monitor cytotoxicity in HepG2 cells - 8 hour (AID 1224890); note: nearly all actives have a fitted effect of over 45% in size; note: potency is the fitted concentration of half-maximal effect
How it was run: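 HepG2 cells, 600/well, preincubated 5 h with CellTox Green dye, then exposed to Tox21 compounds in DMSO at 37 C for up to 40 h. Dead-cell DNA fluorescence read at the indicated time point.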

[8] = qHTS assay to identify small molecule antagonists of the estrogen receptor alpha (ER-alpha) signaling pathway using the BG1 cell line in the presence of 0.1 nM 17-beta-estradiol - cell viability counter screen (AID 1259241); note: nearly all actives have a fitted effect of over 40% in size; note: potency is the fitted concentration of half-maximal effect
How it was run: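 VM7Luc4E2, 4,000 cells/well, phenol red-free medium + 10% charcoal-stripped FBS; 24 hr plating; cpd + 0.1 nM E2 final, 22 hr 37C/5% CO2; CellTiter-Fluor 30 min, fluorescence.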

[9] = qHTS assay to identify small molecule antagonists of the androgen receptor (AR) signaling pathway using the MDA cell line in the presence of 0.5 nM R1881 - cell viability counter screen (AID 1259242); note: nearly all actives have a fitted effect of over 45% in size; note: potency is the fitted concentration of half-maximal effect
How it was run: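 MDA-kb2 cells (MMTV-luciferase, AR/GR responsive) were treated with compounds plus 0.5 nM R1881 (final) for 16 hr at 37C, 0% CO2. Viability was then read in the same wells as live-cell protease fluorescence (CellTiter-Fluor, 30 min).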

[10] = molecular target: Estrogen receptor (Homo sapiens) (UniProt P03372); experiment: qHTS assay to identify small molecule antagonists of the estrogen receptor alpha (ER-alpha) signaling pathway using the BG1 cell line in the presence of 0.1 nM 17-beta-estradiol (AID 1259244); note: nearly all actives have a fitted effect of over 50% in size
Chain of Estrogen receptor (Homo sapiens) (P03372 whole entry, looked up): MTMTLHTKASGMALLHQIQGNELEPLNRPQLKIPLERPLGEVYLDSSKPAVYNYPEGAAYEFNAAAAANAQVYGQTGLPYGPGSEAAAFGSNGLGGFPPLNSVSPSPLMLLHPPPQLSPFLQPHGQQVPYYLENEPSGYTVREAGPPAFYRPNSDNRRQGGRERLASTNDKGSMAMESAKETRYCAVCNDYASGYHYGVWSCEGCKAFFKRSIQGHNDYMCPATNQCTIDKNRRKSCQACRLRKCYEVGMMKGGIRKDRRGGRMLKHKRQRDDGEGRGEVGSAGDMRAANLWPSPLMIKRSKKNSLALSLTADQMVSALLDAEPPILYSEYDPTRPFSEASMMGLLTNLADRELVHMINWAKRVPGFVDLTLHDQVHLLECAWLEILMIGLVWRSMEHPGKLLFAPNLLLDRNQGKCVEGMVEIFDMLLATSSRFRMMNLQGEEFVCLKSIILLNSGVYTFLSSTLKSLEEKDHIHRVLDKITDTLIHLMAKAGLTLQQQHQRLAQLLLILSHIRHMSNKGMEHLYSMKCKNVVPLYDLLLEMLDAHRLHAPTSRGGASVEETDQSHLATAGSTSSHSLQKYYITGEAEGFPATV
How it was run: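 VM7Luc4E2 cells (endogenous full-length ER-alpha, 4×ERE-luciferase), kept 5 days in phenol red-free, charcoal-stripped FBS medium; 4,000 cells/well. Compounds added with 0.1 nM (final) 17beta-estradiol, 22 hr at 37C; luminescence read with ONE-Glo after 30 min.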

[11] = qHTS assay to identify small molecule HDAC inhibitors (AID 1259364); note: top concentration of the series differs between compounds; nearly all actives have a fitted effect of over 45% in size
How it was run: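 Wild-type HCT-116 cells, plated overnight at 37 C, exposed to compounds 2 hr at 37 C; luminogenic HDAC-Glo substrate then added 30 min at room temperature. Luminescence reports relative endogenous class I/II HDAC activity.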

[12] = qHTS assay to identify small molecule HDAC inhibitors - cell viability counter screen (AID 1259365)
How it was run: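 Luminescence from CellTiter-Glo, developed 30min at room temperature, reports viability of wild-type HCT-116 cells treated 2hr with compounds at 37 C and 5% CO2 after overnight plating.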

[13] = qHTS assay to identify small molecule agonists of the sonic hedgehog signaling (Shh) pathway - cell viability counter screen (AID 1259366); note: nearly all actives have a fitted effect of over 50% in size; note: potency is the fitted concentration of half-maximal effect
How it was run: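 Cytotoxicity counter screen run in the same wells as the Shh reporter assay. NIH/3T3 cells carrying a Gli1 response element–driven luciferase were treated with DMSO-dissolved compounds for 24hr, and live-cell protease activity was measured with CellTiter-Fluor.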

[14] = qHTS assay to identify small molecule antagonists of the sonic hedgehog signaling (Shh) pathway - cell viability counter screen (AID 1259367); note: nearly all actives have a fitted effect of over 55% in size; note: potency is the fitted concentration of half-maximal effect
How it was run: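 Using CellTiter-Fluor, viability of Gli1-Luc reporter 3T3 cells is read by fluorescence in the wells used for the Shh luciferase assay. Treatment lasts 23 hr with conditioned medium, then reagent 1 hr at 37C.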

[15] = qHTS assay to identify small molecule agonists of the sonic hedgehog signaling (Shh) pathway (AID 1259368; calls by dose curve;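 note: NIH/3T3-derived 3T3Gli1-Luc cells carrying a stable Gli1-driven firefly luciferase reporter; series mostly up to about 92 µM; nearly all actives have a fitted effect of over 15% in size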)
How it was run: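 NIH/3T3-derived 3T3Gli1-Luc cells with stably integrated Gli1-driven firefly luciferase, 2,000 cells/well, compounds added after 4 hr. Incubated 24 hr at 37C, 5% CO2; luminescence read after 30 min with luciferase reagent at room temperature.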

[16] = qHTS assay to identify small molecule antagonists of the sonic hedgehog signaling (Shh) pathway (AID 1259369; calls by dose curve; note: nearly all actives have a fitted effect of over 45% in size; note: potency is the fitted concentration of half-maximal effect)
How it was run: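 NIH/3T3-derived Gli1-Luc reporter cells plated 4 h, dosed with compound, then stimulated with conditioned medium for 24 h at 37 C. Firefly luciferase luminescence read after 30 min with detection reagent at room temperature.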

[17] = molecular target: Estrogen receptor beta (Homo sapiens) (UniProt Q92731); experiment: qHTS assay to identify small molecule antagonists of the estrogen receptor beta (ER-beta) signaling pathway (AID 1259378; active = well fitted inhibition curve with a large enough effect in the signal ratio in the repeat runs, not every such curve was filed as active; the % refers to the signal ratio)
Chain of Estrogen receptor beta (Homo sapiens) (Q92731 whole entry, looked up): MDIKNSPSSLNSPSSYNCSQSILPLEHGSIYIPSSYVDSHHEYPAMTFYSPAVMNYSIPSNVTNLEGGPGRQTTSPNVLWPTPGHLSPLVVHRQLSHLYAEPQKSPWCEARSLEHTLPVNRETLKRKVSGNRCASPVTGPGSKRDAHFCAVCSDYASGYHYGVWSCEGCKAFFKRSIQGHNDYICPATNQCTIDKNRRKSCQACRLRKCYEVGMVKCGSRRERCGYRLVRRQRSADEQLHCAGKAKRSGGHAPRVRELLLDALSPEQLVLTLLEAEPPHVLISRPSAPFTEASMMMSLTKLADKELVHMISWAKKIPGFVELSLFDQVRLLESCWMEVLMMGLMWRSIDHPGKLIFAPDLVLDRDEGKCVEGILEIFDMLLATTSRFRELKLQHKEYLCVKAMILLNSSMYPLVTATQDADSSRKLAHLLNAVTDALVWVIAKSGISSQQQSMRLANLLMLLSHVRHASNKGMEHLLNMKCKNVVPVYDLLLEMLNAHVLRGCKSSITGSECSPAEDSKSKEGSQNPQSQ
How it was run: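 Antagonist mode: compounds added to beta-lactamase reporter HEK293T ER-beta-UAS cells stimulated with E2 (1nM final), 16 hr at 37C. LiveBLAzer B/G FRET substrate, 2 hours room temperature, fluorescence read-out.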

[18] = molecular target: Estrogen receptor beta (Homo sapiens) (UniProt Q92731); experiment: qHTS assay to identify small molecule agonists of the estrogen receptor beta (ER-beta) signaling pathway (AID 1259377; active = well fitted activation curve with a large enough effect in the signal ratio in the repeat runs, not every such curve was filed as active; the % refers to the signal ratio)
How it was run: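 HEK293T ER-beta-UAS-bla; 2% charcoal-stripped FBS; cells pre-incubated 6 hr, compound 16 hr, 37C/5% CO2; LiveBLAzer B/G FRET substrate 2 h RT; fluorescence intensity read.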

[19] = molecular target: Androgen receptor (Homo sapiens) (UniProt P10275); experiment: qHTS assay to identify small molecule antagonists of the androgen receptor (AR) signaling pathway using the MDA cell line in the presence of 0.5 nM R1881 (AID 1259243); note: nearly all actives have a fitted effect of over 50% in size
Chain of Androgen receptor (Homo sapiens) (P10275 whole entry, looked up): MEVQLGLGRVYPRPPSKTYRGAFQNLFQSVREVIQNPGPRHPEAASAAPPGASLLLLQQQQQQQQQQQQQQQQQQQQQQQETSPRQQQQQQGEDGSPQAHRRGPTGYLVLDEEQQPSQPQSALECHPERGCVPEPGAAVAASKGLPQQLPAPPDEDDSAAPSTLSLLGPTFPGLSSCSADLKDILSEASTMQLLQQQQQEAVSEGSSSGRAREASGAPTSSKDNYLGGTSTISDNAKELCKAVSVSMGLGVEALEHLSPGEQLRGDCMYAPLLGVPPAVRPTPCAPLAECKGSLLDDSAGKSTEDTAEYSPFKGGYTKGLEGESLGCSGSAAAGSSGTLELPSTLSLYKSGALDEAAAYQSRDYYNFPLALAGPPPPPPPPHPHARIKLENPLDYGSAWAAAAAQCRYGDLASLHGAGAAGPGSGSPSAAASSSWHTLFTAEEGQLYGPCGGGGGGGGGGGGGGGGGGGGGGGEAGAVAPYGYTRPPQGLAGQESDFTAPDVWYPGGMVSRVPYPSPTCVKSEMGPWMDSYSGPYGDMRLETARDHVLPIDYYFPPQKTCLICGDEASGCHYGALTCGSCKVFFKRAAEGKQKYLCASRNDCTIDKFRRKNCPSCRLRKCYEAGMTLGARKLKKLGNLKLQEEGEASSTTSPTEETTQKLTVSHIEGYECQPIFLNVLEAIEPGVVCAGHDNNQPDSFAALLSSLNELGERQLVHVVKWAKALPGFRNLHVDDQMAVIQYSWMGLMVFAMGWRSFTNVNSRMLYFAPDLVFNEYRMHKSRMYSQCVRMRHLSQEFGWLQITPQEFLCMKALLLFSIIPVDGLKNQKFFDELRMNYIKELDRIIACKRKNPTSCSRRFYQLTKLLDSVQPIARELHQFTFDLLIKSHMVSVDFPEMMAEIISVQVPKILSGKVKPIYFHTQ
How it was run: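 MDA-kb2 cells (MMTV-luciferase, responsive to AR and GR) at 3,000/well, rested 5 h at 37C, 0% CO2, then given compounds plus 0.5 nM R1881 (final) for 16 hr. Luciferase read with ONE-Glo after 30 min at room temperature.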

[20] = qHTS assay to identify small molecule phospholipidosis (PLD) inducers (AID 1259344; active = well fitted curve in the direction sought with a large enough effect; an effect the other way counts as inactive or inconclusive)
How it was run: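 Fluorescent phospholipid staining (LipidTOX Red) measured by automated microscopy in fixed HepG2 cells after 24 h treatment; nuclei counterstained with Hoechst 33342; amiodarone as reference inducer.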
% is set by controls: 0 for no effect and ±100 for the full control effect.

CCCC(C)C=O (stereo unspecified)
inactive: Potency [1] | Potency [2] | Potency [3] | Potency [4] | Potency [5] | Potency [6] | Potency [7] | Potency [8] | Potency [9] | Potency [10] | Potency [11] | Potency [12] | Potency [13] | Potency [14] | Potency [15] | Potency [16] | Potency [17]

C=CC(=O)O[C@H]1C[C@@H]2CC[C@@]1(C)C2(C)C
inactive: Potency [1] | Potency [2] | Potency [3] | Potency [4] | Potency [5] | Potency [6] | Potency [7] | Potency [8] | Potency [9] | Potency [10] | Potency [11] | Potency [12] | Potency [13] | Potency [14] | Potency [15] | outcome [18] | Potency [17]

O=C(O)C[C@H](O)C[C@H](O)/C=C/c1c(C2CC2)nc2ccccc2c1-c1ccc(F)cc1
inactive: cytotoxicity increase [1] -1.19% [at 15.8 µM] | activity change, negative = cytotoxic [2] 0.557% [at 15.8 µM] | activity change, negative = cytotoxicity [3] -0.416% [at 15.8 µM] | activity change, negative = cytotoxicity [4] 5.42% [at 15.8 µM] | activity change [5] 2.31% [at 15.8 µM, hits give high values] | activity change, negative = cytotoxicity [6] -0.353% [at 15.8 µM] | cytotoxicity increase [7] -9.83% [at 15.8 µM] | activity change, negative = cytotoxicity [8] 6.55% [at 19 µM] | viability change, negative = cytotoxic [9] -6.18% [at 19 µM] | activity, negative = inhibition [19] 31.2% [at 19 µM] | activity change, negative = inhibition [10] 17.2% [at 19 µM] | Potency [20] | activity change, negative = inhibition [11] -0.0181% [at 19 µM] | activity change, negative = cytotoxicity [12] 0.738% [at 19 µM] | viability change, negative = cytotoxic [13] -7.99% [at 19 µM] | viability change, negative = cytotoxic [14] -0.451% [at 19 µM] | activity change [15] -2.24% [at 18.9 µM, hits give high values] | activity change, negative = inhibition [16] -28% [at 19 µM]

CC(Cc1ccc(O)c(O)c1)C(C)Cc1ccc(O)c(O)c1 (stereo unspecified)
active: Potency [2] 43.6 µM | Potency [3] 34.7 µM | Potency [4] 43.6 µM | Potency [16] 13.7 µM
inactive: Potency [1] | Potency [5] | Potency [6] | Potency [8] | Potency [9] | Potency [10] | Potency [11] | Potency [12] | Potency [15]

CCc1cccc(C)c1N(C(=O)CS(=O)(=O)O)C(C)COC (stereo unspecified)
inactive: Potency [1] | Potency [2] | Potency [3] | Potency [4] | Potency [6] | Potency [7] | Potency [8] | Potency [9] | Potency [19] | Potency [10] | Potency [11] | Potency [12] | Potency [13] | Potency [14] | Potency [15] | Potency [16] | Potency [17]

Clc1cccc(Cl)n1
inactive: Potency [1] | Potency [2] | Potency [3] | Potency [4] | Potency [6] | Potency [7] | Potency [8] | Potency [9] | Potency [19] | Potency [10] | Potency [11] | Potency [12] | Potency [13] | Potency [14] | Potency [15] | Potency [16]

CC/C=C\C/C=C\C/C=C\CCCCCCCC(=O)OC
active: Potency [16] 43.3 µM
inactive: Potency [1] | Potency [2] | Potency [3] | Potency [4] | Potency [5] | Potency [7] | Potency [8] | Potency [9] | Potency [10] | Potency [12] | Potency [15]

CCCCCN=C(N)N/N=C/c1c[nH]c2ccc(OC)cc12
inactive: Potency [20] | Potency [15]
active: Potency [1] 15.1 µM | Potency [2] 7.56 µM | Potency [3] 4.77 µM | Potency [4] 8.49 µM | Potency [5] 7.56 µM | Potency [7] 10.7 µM | Potency [8] 29.8 µM | Potency [9] 13.3 µM | Potency [13] 8.41 µM | Potency [14] 13.3 µM | Potency [16] 1.68 µM

Cc1cc(C)c(O)c(C(C)(C)C)c1
inactive: Potency [1] | Potency [2] | Potency [3] | Potency [4] | Potency [6] | Potency [7] | Potency [8] | Potency [9] | Potency [19] | Potency [10] | Potency [11] | Potency [12] | Potency [13] | Potency [14] | Potency [15] | Potency [16] | Potency [17]

S=C1NC=NC2N=CNC12 (stereo unspecified)
inactive: Potency [1] | Potency [2] | Potency [4] | Potency [5] | Potency [6] | Potency [7] | Potency [8] | Potency [9] | Potency [11] | Potency [12] | Potency [13] | Potency [14] | Potency [15] | Potency [16]
active: Potency [3] 21.9 µM

C=Cc1ccc(O)c(OC)c1
active: Potency [13] 54.5 µM | Potency [14] 27.3 µM | Potency [16] 13.7 µM
inactive: Potency [1] | Potency [2] | Potency [3] | Potency [4] | Potency [5] | Potency [6] | Potency [7] | Potency [8] | Potency [9] | Potency [11] | Potency [12] | Potency [15] | Potency [17]

O=C1CCC/C=C\CCCCCCCCCC1
inactive: Potency [1] | Potency [2] | Potency [3] | Potency [4] | Potency [5] | Potency [6] | Potency [7] | Potency [8] | Potency [9] | Potency [11] | Potency [12] | Potency [13] | Potency [15] | outcome [18] | Potency [17]
